Compounds with a hit are over-represented: about 2.4% of the library has one in this group of screens.
D2 ag-1: agonists of human D2 dopamine receptor. P14416. HEK293 T-REx D2 cells, calcium flux agonist mode. activation, % at 2 µM. 340,000 tested, 0.53% active. AID 485358;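 active = activation over 3 SD above normal in the single-dose calcium agonist read, cut at about 30% in these data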
Target sequence (P14416 whole entry, looked up): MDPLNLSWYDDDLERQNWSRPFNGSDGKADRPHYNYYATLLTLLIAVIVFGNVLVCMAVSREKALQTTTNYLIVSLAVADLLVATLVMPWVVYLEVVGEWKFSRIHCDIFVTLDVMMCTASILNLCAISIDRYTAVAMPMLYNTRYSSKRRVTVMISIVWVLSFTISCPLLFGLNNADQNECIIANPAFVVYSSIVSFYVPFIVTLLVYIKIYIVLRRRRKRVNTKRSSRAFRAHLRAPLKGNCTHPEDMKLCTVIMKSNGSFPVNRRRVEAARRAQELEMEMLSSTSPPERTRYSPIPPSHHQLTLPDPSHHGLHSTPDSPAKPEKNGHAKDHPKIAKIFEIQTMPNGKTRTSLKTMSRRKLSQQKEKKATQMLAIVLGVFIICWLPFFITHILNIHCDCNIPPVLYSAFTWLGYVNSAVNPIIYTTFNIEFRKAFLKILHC
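Agonism scored from kinetic calcium signal (1 read/sec, 180 s) following compound pin transfer, after a 10 s baseline. Cells: HEK293 Trex line expressing inducible D2 receptor coupled to calcium, dye-loaded after overnight culture at 30 C.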
D2 PAM-1: potentiates the human D2 dopamine receptor allosterically | P14416 | DiscoveRx D2 beta-arrestin cells, luminescence, 90 min; 100% = 57 uM dopamine signal | potentiation, % (concentration not given with the values) | 360,000 tested, 0.23% active | AID 624464; in the data active = potentiation above about 50%
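PathHunter beta-arrestin assay in DiscoveRx D2 cells. Compounds were added with an EC20 of dopamine (50 nM final) for 90 min at 37 deg C. Luminescence was read 1 h after detection reagent, with 57 uM dopamine as the EC100 control.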
D2 antagonist: antagonists of human D2 dopamine receptor | HEK293 TREx D2 cells, calcium flux, dopamine EC80 | P14416 | 340,000 tested, 2% active | AID 485344 | inhibition, % at 10 µM; in the data active = inhibition above about 30%; inactive = below that, where a call was filed
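Dopamine at EC80 is the agonist stimulus; test compounds precede it by 180 s. Calcium flux read kinetically in a force-coupled, inducible HEK293 T-REx D2 cell line.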
D2 PAM-2: positively modulates the human D2 dopamine receptor allosterically | 340,000 tested, 0.34% active | potentiation, % at 10 µM | HEK293 T-REx D2, calcium flux, EC20 dopamine potentiation | AID 485347;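 active = potentiation over 3 SD above the plate norm, cut at about 30% in these data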
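Primary screen. Calcium kinetics in induced HEK293 T-REx D2 cells: compound pre-addition 180 s, EC20 dopamine, 180 s more.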
D2 ag-2: activates the human D2 dopamine receptor; P14416; DiscoveRx PathHunter D2 beta-arrestin, luminescence, 90 min; 100% = 57 uM dopamine signal; activation, % (concentration not given with the values); 360,000 tested, 0.084% active; AID 624465; in the data active = activation above about 40%
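DiscoveRx PathHunter D2 beta-arrestin cells (2,100/well) attached overnight, then compound-stimulated 90 min at 37 C in HBSS/10 mM HEPES/0.1% Tween-20 buffer; beta-galactosidase complementation read by luminescence after 1 h at ambient temperature. Dopamine 57 uM final (EC100) as control.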
Of the large screens only hits and unclear results are named; the others gave an inactive call.

COc1cc(NC(=O)CSc2nccn2C)cc(OC)c1OC	none (no result: D2 PAM-1, D2 antagonist, D2 ag-2)
COc1ccc(CC(=O)NCC2CCCN(Cc3cccc(C(F)(F)F)c3)C2)cc1 (stereo unspecified)	none
CC(c1n[nH]c(=S)n1-c1ccccc1)N1CCCCC1 (stereo unspecified)	D2 antagonist 70.7
CCOC(=O)N1CCN(Cc2ccc(O)c3ncccc23)CC1	none
O=C(CSc1nc(O)c(C2CCCCC2)c(=O)[nH]1)N1CCOCC1	D2 antagonist 43
CCOc1ccc(C2C(C(N)=O)=C(C)Nc3nc(-c4cccc(Cl)c4)nn32)cc1OC (stereo unspecified)	none (no result: D2 PAM-1, D2 antagonist, D2 ag-2)
Cc1nnc2n1N=C(c1ccc(OC(F)F)cc1)C(C)S2 (stereo unspecified)	D2 antagonist 56
CC(C)(C)SCCNC(=O)CN(c1ccccc1)S(=O)(=O)c1ccc(F)cc1	D2 antagonist 32.2
Cc1ccc(CSc2sc(C(=O)c3ccccc3)c(N)c2C#N)cc1	none
OCCCN1CCN(CCOc2ccccc2-c2ccccc2)CC1	D2 antagonist 67
COc1ccc(CNC(=O)C2CCC(=O)N(CCCN3CCCC3=O)C2)cc1 (stereo unspecified)	none
Nc1ccc(S(=O)(=O)c2cc(O)c3ccccc3c2O)cc1	D2 PAM-1 51, D2 ag-2 inconclusive (no result: D2 ag-1, D2 antagonist, D2 PAM-2)
COc1ccc(NC(=O)COC(=O)c2cc(OC)c(OC)cc2NC(=O)c2ccco2)cc1OC	D2 antagonist 58
O=C(C[n+]1ccc(-c2ccccc2)cc1)Nc1ccc([N+](=O)[O-])cc1	D2 antagonist 37
CC(C)N1C(=O)c2ccccc2C1C(=O)NC1CCCCCC1 (stereo unspecified)	D2 PAM-2 31
CCN(CC(=O)Nc1cc(Cl)ccc1C)C(=O)Cc1sc(C)nc1-c1ccc(F)cc1	D2 antagonist 75.5
COc1cc(/C=N/NC(=O)CCN2CCCCC2)ccc1O	none
CC(C)c1ccc(N2C(=O)/C(=C/N(C)C)SC2=S)cc1	D2 ag-1 30.4
Cc1ccc(S(=O)(=O)NCC(=O)OC(C)C(=O)c2ccccc2)cc1 (stereo unspecified)	D2 antagonist 31
COc1cccc(N2CC(NC(=O)COc3ccc4ccccc4c3)CC2=O)c1 (stereo unspecified)	none (no result: D2 PAM-1, D2 antagonist, D2 ag-2)
Cc1ccc(-c2nnc(Sc3nc4ccccc4o3)c3ccccc23)cc1	none
COc1ccc2c(c1OC)C(=O)N(c1nc(SC)n[nH]1)C2=O	none
O=C(NC1=NCCS1)c1cc(-c2cccnc2)nc2ccccc12	D2 antagonist 33.2
CCCc1nnc(SCC(=O)N(CC)CC)n1CC1CCCO1 (stereo unspecified)	none
CCCOC(=O)c1cccc(NC(=O)COc2ccc([N+](=O)[O-])cc2)c1	D2 antagonist 33
CCC(=O)N1c2ccc(S(=O)(=O)CCC(=O)NCCC3=CCCCC3)cc2CC1C (stereo unspecified)	D2 antagonist 30.9
NC(=O)[C@@H]1[C@@H]2C(=O)N(c3ccc(F)cc3)C(=O)[C@@H]2[C@H]2C=Cc3ccccc3N21	none
COc1ccccc1CNC(=O)C1CCN(Cc2nc(-c3ccc(OC)c(OC)c3)oc2C)CC1	none (no result: D2 PAM-1, D2 antagonist, D2 ag-2)
CC(C)CC(C(=O)Nc1ccc2c(c1)OCCO2)N1C(=O)c2ccccc2C1=O (stereo unspecified)	D2 antagonist 57
Cc1nnc(Sc2nc3c(c(=O)[nH]c(=O)n3C)n2CCc2ccccc2)s1	D2 antagonist 50
CCOc1ccccc1NC(=O)CN1C(=O)CC(c2ccc(OC)c(OC)c2)Sc2ccccc21 (stereo unspecified)	none (no result: D2 PAM-1, D2 antagonist, D2 PAM-2, D2 ag-2)
CCOc1ccc(CCNC(=O)CSCC(=O)Nc2ccc(OC)cc2)cc1OCC	D2 antagonist 31.4
COc1ccc(NC(=O)c2nn(C)c3c2CS(=O)(=O)c2ccccc2-3)cc1	D2 PAM-2 37
COc1ccccc1CCNS(=O)(=O)c1c(C)n(C)c(=O)n(C)c1=O	D2 PAM-2 32
COCCN1C=C(C(=O)OC)C(c2cc(Br)c(OC)c(OC)c2)C(C(=O)OC)=C1	D2 PAM-2 33.5
CCOC(=O)C1CCCN(S(=O)(=O)c2ccc(S(N)(=O)=O)cc2)C1 (stereo unspecified)	D2 PAM-2 51
CCCCCn1c(NCc2ccco2)nc2ccccc21	D2 antagonist 34
Cc1cc(Br)ccc1NC(=O)CNC(=O)CNc1cccc([N+](=O)[O-])c1	D2 antagonist 31
O=C(CSCc1cnn(-c2ccccc2)c1-n1cccc1)NCc1ccccc1F	none (no result: D2 PAM-1, D2 antagonist, D2 ag-2)
CCN(CC)C(=O)C1CC(c2ccc(OC)cc2)=NO1 (stereo unspecified)	D2 antagonist 31.3
CCSc1nnc2c(n1)OC(c1ccc(C)s1)Nc1ccccc1-2 (stereo unspecified)	none (no result: D2 PAM-1, D2 antagonist, D2 ag-2)
Cc1cccc(Nc2ncnc(N)c2[N+](=O)[O-])n1	none
OC(COc1ccccc1)CN1CCC(Cc2ccccc2)CC1 (stereo unspecified)	D2 antagonist 74
CCN1CCN(CCOc2ccccc2-c2ccccc2)CC1	D2 antagonist 87
CCCCN(CC)Cc1c(O)ccc2c(-c3ccccc3)cc(=O)oc12	none
CCN(CCC(=O)Nc1cc([N+](=O)[O-])ccc1OC)Cc1ccccc1	D2 antagonist 79
O=C(NCCN1CCOCC1)c1cccc(NS(=O)(=O)c2ccc(Br)cc2)c1	D2 antagonist 33
Cc1cc(C)cc(NC(=O)c2ccc3c(c2)nnn3C2CCCC2)c1	none (no result: D2 PAM-1, D2 antagonist, D2 ag-2)
CCCCC(=O)OCc1nc2ccccc2s1	D2 PAM-2 42.4
Cc1ccc(NC(=S)Nc2ccc3[nH]c(=O)[nH]c3c2)cc1C	none
O=C(NCC(c1ccc(F)cc1)N1CCOCC1)c1nn(-c2ccccc2)c(=O)c2ccccc12 (stereo unspecified)	D2 antagonist 70
O=C(CSc1nc2ccccc2nc1Cc1ccc(Cl)cc1)N1CCN(c2ccccc2F)CC1	none (no result: D2 PAM-1, D2 antagonist, D2 ag-2)
CCC(CC)NC(=O)CN(c1ccccc1OC)S(=O)(=O)c1cccs1	none
Cn1c(SCc2ccccc2)nnc1-c1cnccn1	D2 antagonist 37
COC(=O)CCCCC(=O)OC	D2 antagonist 36.5
Clc1ccc(OCCCNCc2ccccc2)c2ccccc12	D2 antagonist 41
CS(=O)(=O)N1CCC(C(=O)NNC(=O)Nc2ccc(F)c(Cl)c2)CC1	none
Cc1oc(-c2cccs2)nc1CN1CCC(c2ccccc2)CC1	D2 antagonist 83.3
COC(=O)c1sccc1NC(=O)c1ccc(C)s1	D2 antagonist 33, D2 PAM-2 33
Cc1ccccc1C1CCCN(Cc2nc(C3CC3)no2)C1 (stereo unspecified)	none
CCN1C(=O)/C(=C\C=C\c2ccccc2[N+](=O)[O-])SC1=S	none
Cn1nnc(NC(=O)CSc2ccc(Cl)cc2)n1	D2 antagonist 40
COc1ccc(CC(=O)OCC(=O)Nc2cccc(C(C)=O)c2)cc1OC	none
COC(=O)c1ccc(NC(=O)c2cn(-c3ccccc3)nc2-c2ccncc2)cc1	D2 antagonist 91
O=C(Nc1ccc(OC(F)(F)F)cc1)C1CCN(S(=O)(=O)c2ccc3[nH]c(=O)ccc3c2)CC1	none (no result: D2 ag-1, D2 PAM-1, D2 antagonist, D2 ag-2)
CCOC(=O)C1CCN(CC(=O)N2CCc3ccccc32)CC1	none (no result: D2 ag-1, D2 antagonist, D2 PAM-2)
O=C1NC2(CCOc3ccccc32)C(=O)N1CC(=O)N(Cc1ccccc1)C1CCS(=O)(=O)C1 (stereo unspecified)	D2 antagonist 40

Source: PubChem
